According to PubChem BioAssay (NCATS):
“And” between values parts separate entries of the source, which are not always exact repeats. Equal values may be shown once. Records with an inconclusive call do not appear. Where a call stands in place of a potency, no number is given. A structure can be active in one record and inactive in another. The source made the active and inactive calls. The call rests on the fitted dose curve; in most records, active means well fitted curve in the direction sought with a large enough effect; inconclusive means small, poorly fitted or top-dose-only effect, or another doubt; inactive means no such curve, though single readings can be large; an effect the other way counts as inactive or inconclusive.

Assays:
[1] = P-glycoprotein substrates identified in KB-8-5-11 adenocarcinoma cell line, qHTS therapeutic library screen (AID 1346987); further: nearly all actives have a fitted effect of over 65% in size; further: potency means the concentration at half of the fitted maximal effect
Summary of the method: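 Luminescence from CellTiter-Glo, read 5 min after addition, quantified survival of KB-8-5-11 (P-gp-overexpressing) cells exposed to compounds for 72 h. AC50 was derived from concentration-response curves.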

[2] = NS1 protein of Zika virus - qHTS assay to identify small molecule inhibitors in human HEK 293 cells (AID 1347053); further: nearly all actives have a fitted effect of over 55% in size; further: potency means the concentration at half of the fitted maximal effect
Summary of the method: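 Compound-treated (1 h pre-infection) HEK 293 cells infected with ZIKV MR766, MOI = 0.5; after 24 h at 37 C, NS1 read by TR-FRET; data normalized to uninfected and infected controls.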

[3] = qHTS of pediatric cancer cell lines to identify multiple opportunities for drug repurposing: Primary screen for TC32 cells (AID 1347089); further: nearly all actives have a fitted effect of over 60% in size; further: potency means the concentration at half of the fitted maximal effect
Summary of the method: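 A viability screen of TC32 cells was run over 48 h, with primary MIPE doses spanning 0.78 nM–46 µM and NPC doses 0.59 nM–46 µM. ATP luminescence (CellTiter-Glo) served as the read-out.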

[4] = qHTS of pediatric cancer cell lines to identify multiple opportunities for drug repurposing: Primary screen for DAOY cells (AID 1347090); further: nearly all actives have a fitted effect of over 55% in size; further: potency means the concentration at half of the fitted maximal effect
Summary of the method: (§1)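 Viability measured as metabolically active cells via CellTiter-Glo luminescence following 48 hours of compound exposure, 11-point dilutions in confirmatory testing. 500-1,000 cells/well plated 5 hours before dosing; controls were DMSO and 2.3 µM bortezomib.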

[5] = qHTS of pediatric cancer cell lines to identify multiple opportunities for drug repurposing: Primary screen for SJ-GBM2 cells (AID 1347091); further: potency means the concentration at half of the fitted maximal effect
Summary of the method: as §1

[6] = qHTS of pediatric cancer cell lines to identify multiple opportunities for drug repurposing: Primary screen for SK-N-MC cells (AID 1347093); further: potency means the concentration at half of the fitted maximal effect
Summary of the method: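 Metabolically active cells were quantified by ATP-dependent luminescence (CellTiter-Glo, 15 min at room temperature) following 48 h treatment. Cells had been plated at 500-1,000 per well and settled for 5 h beforehand.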

[7] = qHTS of pediatric cancer cell lines to identify multiple opportunities for drug repurposing: Primary screen for BT-37 cells (AID 1347094); further: potency means the concentration at half of the fitted maximal effect
Summary of the method: (§2)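 Plated cells (500-1,000 per well, growth media) were allowed to settle for 5 hours, treated with compound dilutions for 48 hours, then lysed with CellTiter-Glo for 15 min at room temperature before luminescence reading.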

[8] = qHTS of pediatric cancer cell lines to identify multiple opportunities for drug repurposing: Primary screen for NB-EBc1 cells (AID 1347095); further: potency means the concentration at half of the fitted maximal effect
Summary of the method: as §2

[9] = qHTS of pediatric cancer cell lines to identify multiple opportunities for drug repurposing: Primary screen for U-2 OS cells (AID 1347096); further: nearly all actives have a fitted effect of over 50% in size
Summary of the method: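 Viability after 48 h compound treatment at 37C, 500-1,000 cells/well, read as ATP luminescence with CellTiter-Glo. Primary screens used 11-point (MIPE, 0.78 nM-46 µM) or 8-point (NPC, 0.59 nM-46 µM) final concentrations; follow-up screens used 11-point dilutions.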

[10] = qHTS of pediatric cancer cell lines to identify multiple opportunities for drug repurposing: Primary screen for Saos-2 cells (AID 1347097); further: nearly all actives have a fitted effect of over 40% in size; further: potency means the concentration at half of the fitted maximal effect
Summary of the method: as §2

[11] = qHTS of pediatric cancer cell lines to identify multiple opportunities for drug repurposing: Primary screen for SK-N-SH cells (AID 1347098); further: nearly all actives have a fitted effect of over 65% in size; further: potency means the concentration at half of the fitted maximal effect
Summary of the method: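 Cells (500-1,000/well) rested 5 h, then received compounds for 48 h; metabolically active cells were measured by CellTiter-Glo luminescence. Final concentrations spanned up to 46 µM (MIPE, 11-point) or 0.59 nM-46 µM (NPC, 8-point) in primary screens, 11-point in follow-ups.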

[12] = qHTS of pediatric cancer cell lines to identify multiple opportunities for drug repurposing: Primary screen for A673 cells (AID 1347092); further: nearly all actives have a fitted effect of over 45% in size; further: potency means the concentration at half of the fitted maximal effect
Summary of the method: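 Titration-based qHTS on A673 cells: MIPE compounds spanned 11 points (0.78 nM to 46 µM final), NPC compounds 8 points (0.59 nM to 46 µM final). Viability after 48 h was measured by ATP luminescence.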

SMILES	Potency [1]	Potency [2]	Potency [3]	Potency [4]	Potency [5]	Potency [6]	Potency [7]	Potency [8]	Potency [9]	Potency [10]	Potency [11]	Potency [12]
C[C@@H]1CN(c2c(F)c(N)c3c(=O)c(C(=O)O)cn(C4CC4)c3c2F)C[C@H](C)N1	inactive	inactive	inactive	inactive	inactive	inactive	inactive	inactive	inactive	inactive	inactive	
CC(=O)Oc1ccccc1C(=O)Nc1ncc([N+](=O)[O-])s1	inactive and 13 µM (active)	inactive	inactive	13.6 µM (active)	8.55 µM (active)		28 µM (active) and 19.5 µM (active)	10.8 µM (active) and 15 µM (active)		27 µM (active)	inactive	42.9 µM (active)
CC(=O)CC(c1ccccc1)c1c(O)c2ccccc2oc1=O (centres undefined)	inactive	inactive	inactive	inactive	inactive		inactive	inactive	inactive	inactive	inactive	inactive
CN(C)c1ccc(C(=C2C=CC(=[N+](C)C)C=C2)c2ccc(N(C)C)cc2)cc1	8.2 µM (active) and 1.48 µM (active)	inactive and 3.72 µM (active)	2.64 µM (active) and 1.17 µM (active)	2.66 µM (active) and 1.48 µM (active)	1.33 µM (active) and 372 nM (active)	1.06 µM (active)	1.23 µM (active) and 685 nM (active)	2.99 µM (active) and 935 nM (active)		2.11 µM (active) and 418 nM (active)	1.09 µM (active) and 2.41 µM (active)	
C[C@]12C=CC(=O)C=C1CC[C@@H]1[C@@H]2C(=O)C[C@@]2(C)[C@H]1CC[C@]2(O)C(=O)CO	inactive	inactive	inactive	inactive		inactive	inactive	inactive	inactive	inactive	inactive	inactive
C1CCC(C(CC2CCCCN2)C2CCCCC2)CC1 (centres undefined)	5.17 µM (active) and 16.6 µM (active)	10 µM (active) and 11.8 µM (active)	inactive	inactive		11.9 µM (active)	34.7 µM (active) and 30.6 µM (active)	26.4 µM (active)	inactive	13.3 µM (active) and 33.2 µM (active)	15.4 µM (active)	10.6 µM (active) and 23.5 µM (active)
O=C(NCC1CN(c2ccc(N3CCOCC3=O)cc2)C(=O)O1)c1ccc(Cl)s1 (centres undefined)	inactive	inactive	inactive	inactive	inactive		inactive	inactive	inactive	inactive	inactive	inactive
O=C(O)c1cccnc1	inactive	inactive	inactive	inactive	inactive		inactive	inactive	inactive	inactive	inactive	inactive
CN(CCOc1ccc(CC2SC(=O)NC2=O)cc1)c1ccccn1 (centres undefined)	inactive	inactive	inactive	inactive	inactive		inactive	inactive	inactive	inactive	inactive	inactive
CCc1c2c(nc3ccc(OC(=O)N4CCC(N5CCCCC5)CC4)cc13)-c1cc3c(c(=O)n1C2)COC(=O)[C@]3(O)CC	inactive	332 nM (active)	236 nM (active) and 739 nM (active)	13.3 µM (active) and 1.48 µM (active)		106 nM (active) and 105 nM (active)	389 nM (active) and 544 nM (active)	1.19 µM (active) and 332 nM (active)	inactive	1.5 µM (active) and 1.32 µM (active)	7.7 µM (active)	1.06 µM (active) and 590 nM (active)
NCCCC(O)(P(=O)(O)O)P(=O)(O)O	inactive	inactive	inactive	inactive	inactive	inactive	inactive	inactive	inactive	inactive	inactive	
COc1ncnc(NS(=O)(=O)c2ccc(N)cc2)c1OC	inactive	inactive	inactive	inactive		inactive	inactive	inactive	inactive	inactive	inactive	
Nc1ccc(S(=O)(=O)Nc2ccccn2)cc1		inactive	inactive	inactive		inactive	inactive	inactive	inactive	inactive	inactive	
CNCC[C@H](Oc1cccc2ccccc12)c1cccs1	inactive		inactive		inactive	1.05 µM (active)		inactive	inactive		19.4 µM (active) and 5.41 µM (active)	1.18 µM (active)
C[C@@H](NCCCc1cccc(C(F)(F)F)c1)c1cccc2ccccc12	inactive and 20.6 µM (active)	inactive					inactive	inactive	inactive			inactive
O[C@@H](CNC[C@H](O)[C@H]1CCc2cc(F)ccc2O1)[C@@H]1CCc2cc(F)ccc2O1	20.9 µM (active)		inactive	inactive	20.9 µM (active)		27.6 µM (active)	21.1 µM (active)		26.4 µM (active)	27.3 µM (active)	
NC(N)=NC(N)=NCCc1ccccc1	inactive	inactive	inactive	18.7 µM (active)		inactive		inactive	inactive	inactive	inactive	8.41 µM (active) and 5.9 µM (active)
O=S(=O)(O)CCS	inactive	inactive	inactive	inactive			inactive	inactive	inactive	inactive	inactive	inactive
CCOC(=O)[C@H](CCc1ccccc1)N[C@H]1CCc2ccccc2N(CC(=O)O)C1=O	inactive and 23.5 µM (active)	inactive	inactive						inactive		24.1 µM (active)	
O=c1cc(O)c(Cl)c[nH]1	inactive	inactive	inactive		inactive		inactive	inactive	inactive	inactive	inactive	
